Experimental data published in PubChem BioAssay (EPA / NIEHS).
Results filed as inconclusive are left out. Active and inactive are the calls of the source. How the source made its calls: active means hit-call score of the fitted dose curve at least 0.9, where 1 is the maximum; inconclusive means response in the unintended direction; inactive means score below 0.9.

Molecular target: frog Thyroid hormone Receptor alpha (TRa), thra-a (gene 397942) (UniProt P15204)
Test: ATG_frTRa_XSP2: Attagene TRANS-FACTORIAL Multi-Species (XSP2) HepG2 Assay for frog Thyroid hormone Receptor alpha (TRa) (AID 2283839);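 on AC50: AC50 reflects induction of frog TRa-driven reporter mRNA above DMSO baseline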
Method: ATG_XSP2_multi-species_TRANS is a cell-based, multiplexed assay created by modifying the existing Attagene TRANS-FACTORIAL system to include a panel of nuclear receptors from some or all the following species: human (Homo sapiens), mouse (Mus musculus), frog (Xenopus laevis), zebrafish (Danio rerio), chicken (Gallus gallus), and turtle (Chrysemys picta). The ECOTOX-FACTORIAL format uses HepG2, a human liver cell line, with measurements taken at 24 hours after chemical dosing in a 24-well plate. Xsp2 included 3 nM 6-alpha-fluorotestosterone and 1.5 nM norgestrel to stimulate the androgen receptor.ATG_frTRa_XSP2 is one of 29 assay components measured or calculated from the ATG_XSP2_multi-species_TRANS assay. It is designed to make measurements of mRNA induction, a form of inducible reporter, as detected with fluorescence intensity signals by Reverse transcription polymerase chain reaction (RT-PCR) and Capillary electrophoresis technology.The assay endpoint ATG_frTRa_XSP2 was analyzed in the positive analysis fitting direction relative to DMSO as the negative control and baseline of activity. Using a type of inducible reporter, measures of mRNA for gain-of-signal activity can be used to understand the reporter gene at the transcription factor-level as they relate to the gene TR. Furthermore, this assay endpoint can be referred to as a primary readout, because this assay has produced multiple assay endpoints where this one serves a reporter gene function. To generalize the intended target to other relatable targets, this assay endpoint is annotated to the nuclear receptor intended target family, where the subfamily is non-steroidal.
Human liver HepG2 cells are transiently transfected with multiple reporter transcription units (MRTUs) in 6-well plates using FuGene 6 reagent (Roche; 3 ml FuGene/1 mg DNA). The MRTU constructs are regulated by a cis-regulating element (promoter). […] A major difference between the CIS and TRANS system is that in CIS activities of endogenous TFs are measured, whereas the TRANS assay evaluates changes in activities of exogenous, chimeric NR-Gal4 proteins. […] At the end of 24 hour incubation, total RNA was isolated using TriZol reagent (Invitrogen). The isolated RNA is then reverse-transcribed using oligo(dT) primer and Mo-MLV reverse transcriptase (Invitrogen) with DNAse I (Ambion) treatment for 30 min. The one-tenth of the produced cDNA was amplified by PCR using Taq DNA polymerase (Invitrogen) and two reporter sequence-specific primers. The PCR products were fluorescently labeled by primer extension with 6-arboxyfluorescein (6-FAM) 5'-labeled reporter sequence-specific primer (2 min at 95 C, 20 s at 68 C and 10 min at 72 C) and these products were digested with 5U of HpaI (New England Biolabs) for 2h at 37 C. The fragments were purified using Qiaquick PCR columns (Qiagen), analyzed on an ABI 3130xL genetic analyzer (Applied Biosystems) with peak positions identified by using a set of X-rhodamine (ROX)-labeled MapMarker1000 molecular weight standards (BioVentures). The raw capillary electrophoresis data was processed using Attagraph software (Attagene).

Chain of frog Thyroid hormone Receptor alpha (TRa), thra-a (gene 397942) (P15204 whole entry, looked up): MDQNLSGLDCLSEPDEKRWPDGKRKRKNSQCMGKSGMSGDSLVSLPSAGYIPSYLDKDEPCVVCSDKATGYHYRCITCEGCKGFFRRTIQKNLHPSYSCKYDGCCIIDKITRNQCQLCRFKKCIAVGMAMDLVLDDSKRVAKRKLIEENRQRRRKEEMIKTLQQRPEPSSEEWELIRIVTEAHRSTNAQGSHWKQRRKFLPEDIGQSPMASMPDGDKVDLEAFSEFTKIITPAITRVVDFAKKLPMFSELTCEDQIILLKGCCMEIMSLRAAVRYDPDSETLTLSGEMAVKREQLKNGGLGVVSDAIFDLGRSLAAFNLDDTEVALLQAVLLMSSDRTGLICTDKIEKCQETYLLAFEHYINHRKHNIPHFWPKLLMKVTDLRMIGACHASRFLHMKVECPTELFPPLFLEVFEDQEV

Row | SMILES | outcome | AC50
1 | CCOC(=O)C(O)(c1ccc(Cl)cc1)c1ccc(Cl)cc1 | inactive | –
2 | c1cc2ccc3cccc4ccc(c1)c2c34 | inactive | –
3 | Clc1ccc(C(c2ccccc2Cl)C(Cl)(Cl)Cl)cc1 (stereo unspecified) | inactive | –
4 | CC(C)(c1ccccc1)c1ccc(O)cc1 | inactive | –
5 | Cc1cc(-c2ccc(N)c(C)c2)ccc1N | inactive | –
6 | CCC(=O)O[C@H]1CC[C@H]2[C@@H]3CCC4=CC(=O)CC[C@]4(C)[C@H]3CC[C@]12C | inactive | –
7 | ClC(Cl)=C(c1ccc(Cl)cc1)c1ccc(Cl)cc1 | inactive | –
8 | C[C@]12CCC(=O)C=C1CC[C@@H]1[C@@H]2CC[C@]2(C)C(=O)CC[C@@H]12 | inactive | –
9 | Oc1ccc(C(c2ccc(O)cc2)(C(F)(F)F)C(F)(F)F)cc1 | inactive | –
10 | CC(c1ccc(O)cc1)(c1ccc(O)cc1)c1ccc(O)cc1 | inactive | –
11 | CC(C)(O)C(=O)Nc1ccc([N+](=O)[O-])c(C(F)(F)F)c1 | – | 9.93 µM (active)
